# Results from PubChem BioAssay (Tox21).
# “And” between values parts separate entries of the source, which are not always exact repeats. Identical values can stand only once. Inconclusive results are not listed. A call without a number means that no potency is given here. Values without a mark were called inactive. The source made the active and inactive calls. Calls come from the whole dose curve; as a rule, active = well fitted cell-killing curve with a large enough effect in the repeat runs; inconclusive = weak or mixed curves, or effect the other way; inactive = flat fitted curve, though single readings scatter.
# Tests used:
# [1] = cAMP Responsive Elements (CRE) small molecule antagonists, cell-based qHTS assay: qHTS cell viability counter screen (AID 2060913); conditions: CRE-bla HEK293T viability, CellTiter-Glo luminescence, 5 h; series mostly up to 92.4 µM; note: nearly all actives have a fitted effect of over 40% in size
# Procedure, shortened: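 CRE-bla HEK293T cells were seeded in assay medium with 10% dialyzed FBS, incubated 18 hrs at 37 C, then exposed to compounds plus 0.25 uM final NKH477 for 3 hrs. Viability was read by CellTiter-Glo luminescence after 30 min, in the same wells.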
# [2] = cAMP Responsive Elements (CRE) small molecule agonists, cell-based qHTS assay: qHTS cell viability counter screen (AID 2060914); conditions: CRE-bla HEK293T viability, CellTiter-Glo luminescence, 5 h; series mostly up to 92.4 µM;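 note: viability read after 3 h of compound exposure; nearly all actives have a fitted effect of over 50% in size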
# Procedure, shortened: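 CRE-bla HEK 293T cells, plated 18 h at 37 °C, were exposed to compounds for 3 h at 37 °C/5% CO2. Viability was then measured in the same wells by CellTiter-Glo luminescence after 30 min at room temperature.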
# Potency is the fitted concentration of half-maximal effect.
Compound,Potency [1],Potency [2],"viability change, negative = cytotoxic [1]","activity change, negative = cytotoxicity [2]"
O=C(NCC1CCCCN1)c1cc(OCC(F)(F)F)ccc1OCC(F)(F)F (stereo not given),inactive,inactive,,
CCCCCCCC(C)=O,inactive,inactive,,
c1ccc(Oc2ccccc2)cc1,inactive,inactive,,
O=C(O)c1cc(Br)c(O)c(Br)c1,inactive,inactive,,
OC[C@H]1O[C@H](O[C@H]2O[C@H](CO)[C@@H](O)[C@H](O)[C@H]2O)[C@H](O)[C@@H](O)[C@@H]1O,inactive,inactive,,
O=C1OC2(c3ccccc31)c1cc(Br)c(O)c(Br)c1Oc1c2cc(Br)c(O)c1Br,inactive,inactive,,
CCOC(=O)C(C#N)=C(c1ccccc1)c1ccccc1,inactive,inactive,,
CCCCCCCC(=O)OCC,inactive,inactive,,
O=C(c1ccccc1)C(O)c1ccccc1 (stereo not given),inactive,inactive,,
COc1ccnc(CS(=O)c2nc3ccc(OC(F)F)cc3[nH]2)c1OC (stereo not given),inactive,inactive,,
CC(C)CNCC(C)C,inactive,inactive,,
O=c1c(O)c(-c2ccc(O)c(O)c2)oc2cc(O)cc(O)c12,inactive,inactive,,
C=C(C)C(=O)OCCC[Si](OC)(OC)OC,inactive,inactive,,
CCCCN(CCN(CCCC)C(=O)N1CCOCC1)C(=O)N1CCOCC1,inactive,inactive,,
O=C1[C@@H]2[C@H]3CC[C@H](C3)[C@@H]2C(=O)N1CCCCN1CCN(c2ncccn2)CC1,inactive,inactive,,
CN1CCN(C2=Nc3ccccc3Oc3ccc(Cl)cc32)CC1,inactive,inactive,,
CCC(C)c1ccccc1O (stereo not given),inactive,inactive,,
c1coc(CNc2ncnc3nc[nH]c23)c1,inactive,inactive,,
C=C(C)C(=O)OCCOc1ccccc1,inactive,inactive,,
O=C(O)Cc1cccc2ccccc12,inactive,inactive,,
C1CSCCS1,inactive,inactive,,
CC(C)CCCCCCOC(=O)CCCCC(=O)OCCCCCCC(C)C,inactive,inactive,,
CCCOC(=O)CC,inactive,inactive,,

Compound,Potency [1],Potency [2],"viability change, negative = cytotoxic [1]","activity change, negative = cytotoxicity [2]"
O=C(O)CCCC[C@@H]1SC[C@@H]2NC(=O)N[C@@H]21,inactive,inactive,,
c1ccc(Nc2ccccc2)cc1,inactive,inactive,,
CCCNC(C)C(=O)Nc1ccccc1C (stereo not given),inactive,inactive,,
Cc1[nH]c(=O)c(C#N)cc1-c1ccncc1,inactive,inactive,,
CCCCC(CC)COP(=O)(O)O (stereo not given),inactive,inactive,,
C=CC(=O)OCCCCCCOC(=O)C=C,inactive,inactive,,
NS(=O)(=O)c1cc2c(cc1C(F)(F)F)NC(Cc1ccccc1)NS2(=O)=O (stereo not given),inactive,inactive,,
N#CSCSc1nc2ccccc2s1,inactive,inactive,,
C/C=C(\C)C(=O)OCC/C=C\CC,inactive,inactive,,
CN(C)c1ccc(CCO)cc1,inactive,inactive,,
CC(C)(C)NC(N)=O,inactive,inactive,,
Clc1cc(Cl)c(-c2c(Cl)c(Cl)cc(Cl)c2Cl)cc1Cl,inactive,inactive,,
CCn1c2ccccc2c2cc(N)ccc21,inactive,inactive,,
O=C(NOCC1CC1)c1ccc(F)c(F)c1Nc1ccc(I)cc1Cl,inactive,inactive,,
CCCCC(=O)O,inactive,inactive,,
c1cc(OCC2CO2)cc(OCC2CO2)c1 (stereo not given),inactive,inactive,,
OCC(CO)(CBr)CBr,inactive,inactive,,
CCCCCCCCCC(=O)OC,inactive,inactive,,
CCCCCC(C)=O,inactive,inactive,,
O=C1Cc2ccccc2N1c1c(Cl)cccc1Cl,inactive,inactive,,
C[C@H](CCC(=O)O)[C@H]1CC[C@H]2[C@@H]3CC[C@@H]4C[C@H](O)CC[C@]4(C)[C@H]3CC[C@]12C,inactive,inactive,,
O=C1CCC(=O)N1Cl,inactive,inactive,,
CC(CSC(=O)c1ccccc1)C(=O)N1C[C@@H](Sc2ccccc2)C[C@H]1C(=O)O (stereo not given in full),,,1.17% [at 18.9 µM],-0.289% [at 18.9 µM]

Compound,Potency [1],Potency [2],"viability change, negative = cytotoxic [1]","activity change, negative = cytotoxicity [2]"
C=CC(C)CCC=C(C)C (stereo not given),inactive,inactive,,
CC1(CO)CN(c2ccccc2)NC1=O (stereo not given),inactive,inactive,,
CCCCCCCCCC[N+](C)(CCCCCCCCCC)CCC[Si](OC)(OC)OC,27.3 µM (active),24.3 µM (active),,
CC1CCC2CC1C2(C)C (stereo not given),inactive,inactive,,
CC(=O)O[C@H]1CC[C@@]2(C)C(=CC[C@@H]3[C@@H]2CC[C@]2(C)C(C(C)=O)=CC[C@@H]32)C1,inactive,inactive,,
OC[C@H]1O[C@@H](O[C@@H]2[C@@H](CO)O[C@](O)(CO)[C@H]2O)[C@H](O)[C@@H](O)[C@H]1O,inactive,inactive,,
CN1CCN(C2=Nc3ccccc3Sc3ccc(Cl)cc32)CC1,inactive,inactive,,
Cc1ccccc1OCC(O)CO (stereo not given),inactive,inactive,,
CCCCCCCCCCCC(=O)N(C)CC(=O)O,,,1.91% [at 8.39 µM],0.181% [at 8.39 µM]
COc1ccc2c(c1)c(CC(=O)OC/C=C(\C)CC/C=C(\C)CCC=C(C)C)c(C)n2C(=O)c1ccc(Cl)cc1,inactive,inactive,,
O=C(O)COCC(=O)O,inactive,inactive,,
CCCCC(CC)COP(=O)(O)OCC(CC)CCCC (stereo not given),inactive,inactive,,
Nc1nc2ncc(CNc3ccc(C(=O)N[C@@H](CCC(=O)O)C(=O)O)cc3)nc2c(=O)[nH]1,inactive,inactive,,
CC(=O)OC/C=C(\C)CC/C=C(\C)CCC=C(C)C,inactive,inactive,,
CC12CCC(CC1)C(C)(C)O2,inactive,inactive,,
CCCCC=O,inactive,inactive,,
CC(O)C(CO)C(C)O (stereo not given),inactive,inactive,,
CCNc1cc(O)ccc1C,inactive,inactive,,
O=C1OC(c2ccc(O)cc2)(c2ccc(O)cc2)c2ccccc21,inactive,inactive,,
CSc1cnc(C)cn1,inactive,inactive,,
COC(CC(C)CCCC(C)(C)O)OC (stereo not given),inactive,inactive,,
FC(F)(F)C(F)(F)C(F)(F)C(F)(F)C(F)(F)C(F)(F)C(F)(F)C(F)(F)C(F)(F)C(F)(F)F,,,10.4% [at 8.39 µM],-0.902% [at 8.39 µM]
COc1ccc(C2CNC(=O)C2)cc1OC1CCCC1 (stereo not given),inactive,inactive,,

Compound,Potency [1],Potency [2],"viability change, negative = cytotoxic [1]","activity change, negative = cytotoxicity [2]"
CC1OC1C1CCC2(C)OC2C1 (stereo not given),inactive,inactive,,
COC(=O)/C=C(\C)CCC=C(C)C,inactive,inactive,,
CC1=CCC(C(C)C)=CC1,inactive,inactive,,
C[C@H](N)[C@H](O)c1cccc(O)c1,inactive,inactive,,
CCOc1ccc2[nH]cc(C(=O)NCc3ccccc3)c(=O)c2n1,inactive,inactive,,
COC(=O)c1cc(Cl)ccc1NS(=O)(=O)C(F)(F)F,inactive,inactive,,
CCN=C1C=CC(=C(c2ccc(N(CC)CC)cc2)c2ccc(N(CC)CC)cc2)c2ccccc21,48.3 µM (active),30.5 µM (active),,
Cc1ccc(S(=O)(=O)NC(=O)NC2CCCC2)cc1,inactive,inactive,,
CCCCCCOc1ccc(O)cc1,inactive,inactive,,
N#Cc1c(F)cccc1F,inactive,inactive,,
COC(=O)NN,inactive,inactive,,
O=C(O)CCc1nc2ccccc2[nH]1,inactive,inactive,,
O=C(O)CCCCCCCC(=O)O,inactive,inactive,,
c1ccc2sc(SSc3nc4ccccc4s3)nc2c1,,,2.3% [at 18.9 µM],-2.25% [at 18.9 µM]
CCC(Cl)CCC(Cl)C(Cl)CC(Cl)C(Cl)C(Cl)CCl (stereo not given),inactive,inactive,,
COc1ccc(N=[N+]([O-])c2ccc(OC)cc2)cc1,inactive,inactive,,
CC(C)CC(=O)C1C(=O)c2ccccc2C1=O,inactive,inactive,,
O=C1c2ccccc2C(=O)C1c1ccccc1,inactive,inactive,,
COc1ccc(-n2nc(CCC(=O)N(C)O)cc2-c2ccc(Cl)cc2)cc1,inactive,inactive,,
O=C1c2ccccc2Cc2ccccc21,inactive,inactive,,
N#CC1(c2ccc(F)cc2)CCC(=O)CC1,inactive,inactive,,
CNc1ccccc1,inactive,inactive,,
CCCCCC1C(=O)CCC1CC(=O)OC (stereo not given),inactive,inactive,,

Compound,Potency [1],Potency [2],"viability change, negative = cytotoxic [1]","activity change, negative = cytotoxicity [2]"
CC(=O)C1CCCCC1=O (stereo not given),inactive,inactive,,
OC(CCN1CCCCC1)(c1ccccc1)C1CC2C=CC1C2 (stereo not given),inactive,inactive,,
C[C@@H]1C[C@H]2[C@@H]3CCC4=CC(=O)C=C[C@]4(C)[C@@]3(F)[C@@H](O)C[C@]2(C)[C@@]1(O)C(=O)CO,inactive,inactive,,
CC(C)(C)NCCO,inactive,inactive,,
Cn1cc[nH]c1=S,inactive,inactive,,
CC1=CCC(=O)O1,inactive,inactive,,
CCCCCCCCCCCCCC[N+](C)(C)C,52.7 µM (active) and 48.5 µM (active),52.7 µM (active),,
O=C(Nc1ccc(Cl)cc1)Nc1ccc(Cl)c(C(F)(F)F)c1,26.6 µM (active),23.7 µM (active),,
CC(C)(Cc1c[nH]c2ccccc12)NCC(O)COc1ccccc1C#N (stereo not given),inactive,inactive,,
Cc1cc(N)no1,inactive,inactive,,
CC[N+](C)(CC)CCOC(=O)C(O)(c1ccccc1)C1CCCCC1 (stereo not given),inactive,inactive,,
Cc1cc(N)c(S(=O)(=O)O)cc1Cl,inactive,inactive,,
O=C(Cl)c1ccccc1[N+](=O)[O-],inactive,inactive,,
CC(C)CCO,inactive,inactive,,
COc1ccc(C#N)cc1,inactive,inactive,,
CCCOC(=O)c1ccc(C(=O)OCCC)nc1,inactive,inactive,,
CCCCSCCCC,inactive,inactive,,
O=C1OC(=O)c2c(Br)c(Br)c(Br)c(Br)c21,inactive,inactive,,
CCCCCCCCCCCCC,inactive,inactive,,
CCCN(CCC)S(=O)(=O)c1ccc(C(=O)O)cc1,inactive,inactive,,
CCO[Si](C)(CCCOCC1CO1)OCC (stereo not given),inactive,inactive,,
O=C(O)CNC(=O)c1ccccc1,inactive,inactive,,
C=COC(=O)C(C)(CC)CCC(C)C (stereo not given),inactive,inactive,,
